Assay outcomes deposited in PubChem BioAssay by several laboratories.
ADAM10 inh: inhibits human ADAM10; AID 720582; 0.62% of 370,000 active; recombinant ADAM10, EDANS/DABCYL FRET peptide cleavage, 3 h; O14672; inhibition, % at 7 µM;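 active means inhibition above a per-campaign cutoff equal to the mean of compounds falling between control-based bounds plus 3 SD, cut at about 20% in these data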;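 further: 0% = DMSO wells while the 100% control is not disclosed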
KLK7 zymogen act: activates the human kallikrein-7 zymogen; 0.9% of 370,000 active; purified proKLK7, EDANS-DABCYL substrate fluorescence; 100% is mature enzyme control, 0% vehicle; P49862; activation, % at 7 µM;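 active means activation above the mean of all tested compounds plus 3 SD, computed per campaign excluding outliers beyond control limits, cut at about 13% in these data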
NRP1-CendR mod: modulators of CendR peptide binding to human neuropilin-1 | O14786 | inhibition, % at 25 µM | 0.85% of 360,000 active | FAM-RPARPAR peptide binding to NRP-1, fluorescence polarization;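 active means inhibition or corrected inhibition above about 18%, plus a signal ratio from 0.5 to 1.5, limit read from the data, passing the limit was not always enough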
sPLA2-III inh: Inhibits HGIII-sPLA2 liposome hydrolysis, primary screen; Q9NZ20; QFRET BODIPY PC-A2 liposome hydrolysis, fluorescence; inhibition, % at 12.2 µM; 0.56% of 370,000 active; AID 743126;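 active means inhibition above mean plus 3 SD of compounds lying within the high and low control bounds, cut at about 19% in these data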;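 further: 0% = median of test compound wells and 100% = no enzyme DMSO wells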
ADAM17 inh: inhibitors of human ADAM17 | recombinant ADAM17, EDANS/DABCYL FRET peptide cleavage | 0.83% of 370,000 active | inhibition, % at 6.95 µM | P78536;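 active means inhibition above the mean of compounds lying between control limits plus 3 SD, set per campaign, cut at about 8.5% in these data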;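 further: 0% = DMSO-only wells as the low control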
Target sequence (P78536 215-824 limits assumed): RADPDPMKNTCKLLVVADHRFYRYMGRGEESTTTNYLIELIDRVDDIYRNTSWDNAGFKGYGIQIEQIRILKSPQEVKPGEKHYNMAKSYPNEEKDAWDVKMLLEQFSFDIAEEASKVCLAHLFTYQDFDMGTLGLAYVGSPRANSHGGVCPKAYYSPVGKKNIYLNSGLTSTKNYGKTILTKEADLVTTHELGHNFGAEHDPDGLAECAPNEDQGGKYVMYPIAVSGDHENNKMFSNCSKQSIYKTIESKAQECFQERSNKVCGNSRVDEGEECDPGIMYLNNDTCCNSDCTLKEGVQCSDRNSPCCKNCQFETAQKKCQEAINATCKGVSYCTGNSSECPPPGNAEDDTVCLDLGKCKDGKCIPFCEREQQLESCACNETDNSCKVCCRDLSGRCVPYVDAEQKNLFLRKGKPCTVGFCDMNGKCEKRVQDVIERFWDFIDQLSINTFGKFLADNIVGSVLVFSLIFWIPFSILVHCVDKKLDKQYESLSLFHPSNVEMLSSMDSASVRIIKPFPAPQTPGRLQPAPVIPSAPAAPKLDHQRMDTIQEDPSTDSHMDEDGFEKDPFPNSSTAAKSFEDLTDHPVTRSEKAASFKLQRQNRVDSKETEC
sPLA2 confirm: human GIII-sPLA2 inhibition, confirmation; 34% of 2,000 active; shares compounds with sPLA2-III inh; inhibition, % at 12.2 µM; recombinant hGIII-sPLA2, BODIPY PC-A2 QFRET fluorescence;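 active means mean inhibition across triplicates above the hit cutoff set in the earlier primary screen, cut at about 19% in these data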;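 further: 0% = enzyme with DMSO and 100% = DMSO wells lacking enzyme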
BODIPY interf: 535nm fluorescence interference, HGIII-sPLA2 counter-screen | shares compounds with sPLA2-III inh | BODIPY FL product fluorescence interference, QFRET | inhibition, % at 12.2 µM | 8.5% of 2,000 active;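 active means average inhibition above the solvent-only control mean plus 3 SD, cut at about 6% in these data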;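 further: 0% = DMSO with substrate plus product and 100% = DMSO with substrate alone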
535nm interf DR: interferes with 535nm fluorescence in dose response counter-screen. IC50, µM. 240 tested, under 10 active. shares compounds with sPLA2-III inh. BODIPY FL product fluorescence interference, cell-free;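 active means IC50 at or below 10 µM; inactive means IC50 above 10 µM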
* hit, by the source's call; i = inactive; nt = not tested or not shown. Only some compounds are listed: those with a hit (about 3.4% of all), similar ones and a draw of the others.

SMILES	ADAM10 inh	KLK7 zymogen act	NRP1-CendR mod	sPLA2-III inh	ADAM17 inh	sPLA2 confirm	BODIPY interf	others
O=C(Nc1ccccc1)C1C2CCCCC21 (centres undefined)	5	-1	-6	-4	0	nt	nt
COc1ccccc1NC(=O)NNC(=O)c1ccc2ccccc2c1O	-458	-3	-9	30*	-160	36*	5	535nm interf DR=>122
CCCC1CCC2(CC1)CCC2OC(=S)Nc1ccccc1C(F)(F)F (centres undefined)	2	nt	nt	8	-1	nt	nt
O=C(c1cc(-c2ccc(Cl)cc2)nc2ccccc12)N1CCN(c2ncccn2)CC1	-9	-1	nt	6	0	nt	nt
O=C(NCc1ccccc1)N1CCNCC1	-7	0	3	22*	-7	1	-7
C=CC[n+]1c(-c2ccccc2)csc1NC(C)(C)C	1	-1	8	19*	-4	21*	-4
COc1ccc(N(C)S(=O)(=O)c2cccc(C(=O)Nc3nc(C)cs3)c2)cc1	-2	-1	2	-7	3	nt	nt
C=CCNC(=O)NC[C@@]1(C(=O)OC)CC(=O)N(C)[C@@H]1c1ccccc1	-2	0	nt	1	-2	nt	nt
COc1ccccc1CCC[C@H](CCS(=O)(=O)C(C)C)CC1CCCCC1	-11	0	nt	-1	-2	nt	nt
Cc1cccc(Oc2cc(N)cc([N+](=O)[O-])c2)c1	20	0	-21	20*	5	16	-2
Cc1cccc(NC(=O)c2cccc3c2-c2ccccc2C3=O)n1	-2	0	-8	-1	0	nt	nt
O=C(Nc1nc(-c2ccccn2)cs1)c1ccc(-c2ccccc2F)o1	-77	-3	-10	21*	-11	24*	4
CC(=O)c1ccc(-n2nnnc2SCC(=O)Nc2sc(C)c(C)c2C#N)cc1	-1	0	-18	19*	-3	4	-11
CC(SCC(=O)NC12CC3CC(CC(C3)C1)C2)C(=O)O (centres undefined)	-6	0	6	24*	0	-2	-4
COC(=O)c1cc(-c2cc3ccccc3s2)c(=O)n2c1CCC2	-191	-1	nt	-3	-52	nt	nt
CC(C)CNC(=O)COc1ccc2c3c(c(=O)oc2c1)CCC3	-66	0	-6	21*	-28	-2	-5
O=C(OCCC12CC3CC(CC(C3)C1)C2)c1ccc(NCc2cc(O)ccc2O)cc1	-6	0	-5	21*	4	21*	13*
CCOc1ccc(C2NC(=O)NC(c3ccccc3)=C2C(C)=O)cc1OC (centres undefined)	-6	0	4	7	-5	nt	nt
CC1CCCC(C)N1NC(=S)Nc1ccc(OC(F)F)cc1 (centres undefined)	-6	-1	4	19*	-4	20*	-7
O=C(NNC(=O)c1ccc2ccccc2c1O)c1ccccc1Cl	-6	-1	-4	31*	-3	37*	3	535nm interf DR=>122
COC(C[C@H]1O[C@@H]1C(=O)COCc1ccccc1)OC	4	0	nt	10	2	nt	nt
CCN(CC)CCCNC(=O)CC1Oc2ccccc2NC1=O (centres undefined)	-6	0	nt	0	-2	nt	nt
CCCC(=O)NC(c1ccc(C(C)C)cc1)c1ccc2cccnc2c1O (centres undefined)	15	0	13	20*	6	18	-12
C/C(=N\NC(=S)NCC(C)(C)C)c1cc(F)cc(F)c1O	-10	-1	4	33*	-5	43*	0	535nm interf DR=>122
CCCCN1C[C@@H]2CSCCS(=O)(=O)N2C1=O	-2	0	nt	13	-4	nt	nt
